Experimental data published in PMC7862700, “An all-to-all approach to the identification of sequence-specific readers for epigenetic DNA modifications on cytosine”.

What was measured:
Assay in all cases: DAPPL (digital affinity profiling via proximity ligation, sequencing); 10 mM Tris-HCl pH 7.5, 50 mM NaCl, 1 mM DTT, 4% glycerol, room temperature, 30 min; GST-TFs on glutathione beads, 16-mer random dsDNA library, 0.1% formaldehyde crosslink after washing; high values mean tight binding
Details in all cases: protein: recombinant; tags: N-terminal GST; dsDNA, one strand shown
FEV = biological target: T1, FEV (Homo sapiens, UniProt Q99581 1-238)
T1 sequence: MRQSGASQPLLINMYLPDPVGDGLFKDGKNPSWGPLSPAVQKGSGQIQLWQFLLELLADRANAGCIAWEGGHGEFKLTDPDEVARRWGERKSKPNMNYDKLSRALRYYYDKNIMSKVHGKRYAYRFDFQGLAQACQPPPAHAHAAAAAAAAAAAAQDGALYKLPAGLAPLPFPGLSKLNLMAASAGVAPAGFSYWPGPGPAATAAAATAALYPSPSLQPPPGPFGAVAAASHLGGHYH
Method in brief: (§1)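 In yeast, human transcription factors were expressed with a GST fusion, then pulled down on glutathione beads and given DNA barcodes. Pooled with a tag-only sample, they were exposed to 200 nmole of a 16-mer random double-stranded DNA library (Tris/NaCl/DTT/glycerol buffer, room temperature, 30 min), washed, crosslinked with 0.1% formaldehyde, proximity-ligated using BsaI/T4 ligase for 1 h at 37 °C, PCR-amplified and read on an Illumina NextSeq500. Each hexamer's frequency of reads for a factor, divided by the matching frequency for the tag-only sample, gives the binding signal.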

ETV5 = ETV5 (Homo sapiens, UniProt P41161 1-510)
Chain of ETV5 (P41161 whole entry): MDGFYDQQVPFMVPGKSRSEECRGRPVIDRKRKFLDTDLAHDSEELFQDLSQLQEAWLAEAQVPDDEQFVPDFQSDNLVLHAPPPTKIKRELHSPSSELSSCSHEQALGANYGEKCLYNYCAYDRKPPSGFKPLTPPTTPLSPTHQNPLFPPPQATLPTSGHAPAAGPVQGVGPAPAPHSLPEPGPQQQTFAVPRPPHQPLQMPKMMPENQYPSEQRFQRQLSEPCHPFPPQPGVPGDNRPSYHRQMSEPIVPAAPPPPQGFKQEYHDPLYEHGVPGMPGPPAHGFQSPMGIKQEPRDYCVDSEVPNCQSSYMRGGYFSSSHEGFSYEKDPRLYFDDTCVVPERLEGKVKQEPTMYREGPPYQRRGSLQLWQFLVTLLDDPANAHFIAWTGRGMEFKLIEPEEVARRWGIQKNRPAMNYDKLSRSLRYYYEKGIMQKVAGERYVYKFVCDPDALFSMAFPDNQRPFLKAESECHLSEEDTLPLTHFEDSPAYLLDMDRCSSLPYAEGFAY
Method in brief: as §1

SPIC = biological target: T2, SPIC (Homo sapiens, UniProt Q8N5J4 1-248)
T2 sequence: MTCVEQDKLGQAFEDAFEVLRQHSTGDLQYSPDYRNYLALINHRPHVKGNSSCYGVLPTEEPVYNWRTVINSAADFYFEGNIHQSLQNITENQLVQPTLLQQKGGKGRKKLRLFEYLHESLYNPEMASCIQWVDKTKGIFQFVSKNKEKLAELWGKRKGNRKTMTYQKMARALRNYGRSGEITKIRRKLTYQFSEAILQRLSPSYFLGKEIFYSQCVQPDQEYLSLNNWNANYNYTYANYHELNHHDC
Method in brief: as §1

ELF4 = ELF4 (Homo sapiens, UniProt Q99607 1-663)
Chain of ELF4 (Q99607 whole entry): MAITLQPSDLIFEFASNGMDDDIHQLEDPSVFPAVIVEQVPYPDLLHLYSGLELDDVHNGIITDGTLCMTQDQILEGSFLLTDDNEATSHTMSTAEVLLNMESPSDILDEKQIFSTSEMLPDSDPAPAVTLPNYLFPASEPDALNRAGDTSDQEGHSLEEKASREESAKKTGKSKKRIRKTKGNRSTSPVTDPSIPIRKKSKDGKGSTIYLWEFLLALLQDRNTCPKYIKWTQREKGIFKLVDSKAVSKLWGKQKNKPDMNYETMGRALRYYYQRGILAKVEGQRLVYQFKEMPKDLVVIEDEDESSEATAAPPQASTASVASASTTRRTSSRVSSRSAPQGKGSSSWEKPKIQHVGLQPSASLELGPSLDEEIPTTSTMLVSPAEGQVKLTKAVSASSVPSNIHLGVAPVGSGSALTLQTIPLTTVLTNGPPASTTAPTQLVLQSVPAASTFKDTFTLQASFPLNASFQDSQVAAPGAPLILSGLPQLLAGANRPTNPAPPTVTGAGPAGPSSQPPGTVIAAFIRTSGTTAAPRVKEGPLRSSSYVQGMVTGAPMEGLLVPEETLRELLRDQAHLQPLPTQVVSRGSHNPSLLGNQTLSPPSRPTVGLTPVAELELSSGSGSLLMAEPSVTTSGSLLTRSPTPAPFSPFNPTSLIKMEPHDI
Method in brief: as §1

ELK4 = biological target: T3, ELK4 (Homo sapiens, UniProt P28324-2 1-405)
T3 sequence: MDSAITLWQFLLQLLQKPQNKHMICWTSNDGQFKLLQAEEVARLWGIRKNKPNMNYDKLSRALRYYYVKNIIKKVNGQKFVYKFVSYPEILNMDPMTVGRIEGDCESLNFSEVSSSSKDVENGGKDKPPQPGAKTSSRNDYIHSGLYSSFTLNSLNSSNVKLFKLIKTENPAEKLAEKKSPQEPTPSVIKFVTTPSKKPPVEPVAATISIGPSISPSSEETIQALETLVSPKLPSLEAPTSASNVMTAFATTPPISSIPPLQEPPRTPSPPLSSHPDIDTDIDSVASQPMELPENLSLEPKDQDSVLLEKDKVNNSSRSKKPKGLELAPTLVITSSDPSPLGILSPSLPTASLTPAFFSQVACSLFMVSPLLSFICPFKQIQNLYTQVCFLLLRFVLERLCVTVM
Method in brief: as §1

ETV2 = biological target: T4, ETV2 (Homo sapiens, UniProt O00321 1-342)
T4 sequence: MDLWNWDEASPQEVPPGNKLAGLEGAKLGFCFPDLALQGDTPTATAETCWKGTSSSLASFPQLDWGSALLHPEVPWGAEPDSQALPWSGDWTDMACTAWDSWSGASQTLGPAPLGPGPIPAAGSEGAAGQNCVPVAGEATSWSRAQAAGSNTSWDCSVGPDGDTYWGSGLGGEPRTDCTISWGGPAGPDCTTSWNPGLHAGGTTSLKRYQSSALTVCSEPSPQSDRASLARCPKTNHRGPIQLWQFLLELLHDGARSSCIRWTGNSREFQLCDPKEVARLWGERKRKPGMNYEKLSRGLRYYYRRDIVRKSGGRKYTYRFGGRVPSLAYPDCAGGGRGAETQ
Method in brief: as §1

ETV1 = ETV1 (Homo sapiens, UniProt P50549 1-477)
Chain of ETV1 (P50549 whole entry): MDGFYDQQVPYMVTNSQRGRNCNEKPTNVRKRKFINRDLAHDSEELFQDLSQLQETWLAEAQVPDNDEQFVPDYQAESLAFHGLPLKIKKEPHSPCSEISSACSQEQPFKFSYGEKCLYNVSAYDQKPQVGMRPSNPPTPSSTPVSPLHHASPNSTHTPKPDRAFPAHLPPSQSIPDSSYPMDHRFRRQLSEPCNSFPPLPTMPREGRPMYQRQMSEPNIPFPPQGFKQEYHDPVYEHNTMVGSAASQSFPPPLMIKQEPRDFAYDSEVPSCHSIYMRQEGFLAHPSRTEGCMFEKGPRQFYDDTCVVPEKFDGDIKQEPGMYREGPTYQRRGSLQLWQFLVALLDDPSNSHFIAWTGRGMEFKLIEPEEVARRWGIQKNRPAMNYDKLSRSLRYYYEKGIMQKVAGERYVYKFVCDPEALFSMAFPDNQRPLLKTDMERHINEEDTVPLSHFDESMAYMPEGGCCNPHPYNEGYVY
Method in brief: as §1

ERF = biological target: T5, ERF (Homo sapiens, UniProt P50548 1-548)
T5 sequence: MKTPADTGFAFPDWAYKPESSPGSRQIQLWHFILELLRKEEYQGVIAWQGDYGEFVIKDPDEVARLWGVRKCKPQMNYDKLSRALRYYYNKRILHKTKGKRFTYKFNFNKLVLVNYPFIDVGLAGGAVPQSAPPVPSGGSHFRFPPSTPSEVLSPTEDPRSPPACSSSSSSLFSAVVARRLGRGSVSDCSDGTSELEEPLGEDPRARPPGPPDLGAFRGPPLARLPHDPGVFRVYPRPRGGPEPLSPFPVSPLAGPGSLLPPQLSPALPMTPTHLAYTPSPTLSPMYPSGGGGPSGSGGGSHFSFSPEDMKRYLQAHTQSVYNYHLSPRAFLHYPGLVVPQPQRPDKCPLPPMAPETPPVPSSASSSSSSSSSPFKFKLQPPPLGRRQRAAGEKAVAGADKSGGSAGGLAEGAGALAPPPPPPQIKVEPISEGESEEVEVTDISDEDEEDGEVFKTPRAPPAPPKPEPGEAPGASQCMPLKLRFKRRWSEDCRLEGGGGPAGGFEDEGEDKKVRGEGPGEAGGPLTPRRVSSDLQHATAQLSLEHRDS
Method in brief: as §1

ETV3L = biological target: T6, ETV3L (Homo sapiens, UniProt Q6ZN32 1-361)
T6 sequence: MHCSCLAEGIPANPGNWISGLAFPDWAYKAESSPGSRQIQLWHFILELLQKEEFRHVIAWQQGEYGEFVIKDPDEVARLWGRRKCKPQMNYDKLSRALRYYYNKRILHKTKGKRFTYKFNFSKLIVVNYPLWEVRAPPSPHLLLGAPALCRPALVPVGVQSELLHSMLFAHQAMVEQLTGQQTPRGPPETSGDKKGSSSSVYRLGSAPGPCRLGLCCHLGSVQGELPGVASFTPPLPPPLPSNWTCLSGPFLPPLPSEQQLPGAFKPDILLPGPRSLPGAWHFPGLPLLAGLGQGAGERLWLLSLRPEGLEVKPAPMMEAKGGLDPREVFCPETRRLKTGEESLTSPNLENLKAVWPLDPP
Method in brief: as §1

ETS2 = biological target: T7, ETS2 (Homo sapiens, UniProt P15036 1-469)
T7 sequence: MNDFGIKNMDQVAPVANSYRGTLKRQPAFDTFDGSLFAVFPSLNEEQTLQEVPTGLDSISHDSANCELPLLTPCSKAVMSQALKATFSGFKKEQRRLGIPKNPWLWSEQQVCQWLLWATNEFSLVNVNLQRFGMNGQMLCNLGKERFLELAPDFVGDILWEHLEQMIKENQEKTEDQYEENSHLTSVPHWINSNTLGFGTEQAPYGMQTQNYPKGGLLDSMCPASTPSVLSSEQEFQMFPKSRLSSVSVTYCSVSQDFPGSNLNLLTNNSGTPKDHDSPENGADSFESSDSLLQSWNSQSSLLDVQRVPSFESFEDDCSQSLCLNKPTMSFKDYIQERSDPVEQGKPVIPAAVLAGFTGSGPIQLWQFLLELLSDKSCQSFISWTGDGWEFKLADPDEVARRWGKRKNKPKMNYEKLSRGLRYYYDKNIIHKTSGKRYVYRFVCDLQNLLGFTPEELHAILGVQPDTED
Method in brief: as §1

SPDEF = biological target: T8, SPDEF (Homo sapiens, UniProt O95238 1-335)
T8 sequence: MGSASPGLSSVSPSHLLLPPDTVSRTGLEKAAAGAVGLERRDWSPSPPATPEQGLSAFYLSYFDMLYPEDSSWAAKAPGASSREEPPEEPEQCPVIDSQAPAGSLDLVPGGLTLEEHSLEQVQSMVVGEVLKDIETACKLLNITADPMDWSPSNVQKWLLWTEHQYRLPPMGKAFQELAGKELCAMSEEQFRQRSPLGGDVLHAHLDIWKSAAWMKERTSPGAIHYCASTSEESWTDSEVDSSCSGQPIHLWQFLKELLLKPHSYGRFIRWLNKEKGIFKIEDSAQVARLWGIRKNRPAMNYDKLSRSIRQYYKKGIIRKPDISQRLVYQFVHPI
Method in brief: as §1

ETV7 = biological target: T9, ETV7 (Homo sapiens, UniProt Q9Y603 1-341)
T9 sequence: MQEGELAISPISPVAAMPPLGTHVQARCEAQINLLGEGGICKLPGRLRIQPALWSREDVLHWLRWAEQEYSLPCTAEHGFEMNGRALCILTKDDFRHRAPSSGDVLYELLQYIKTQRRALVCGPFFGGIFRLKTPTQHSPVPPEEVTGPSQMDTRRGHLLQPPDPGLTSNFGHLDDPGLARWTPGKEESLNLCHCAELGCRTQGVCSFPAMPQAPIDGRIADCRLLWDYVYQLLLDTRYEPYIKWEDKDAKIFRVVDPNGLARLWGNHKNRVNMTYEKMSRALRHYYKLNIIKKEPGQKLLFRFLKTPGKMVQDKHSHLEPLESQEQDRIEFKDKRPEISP
Method in brief: as §1

ELF5 = biological target: T10, ELF5 (Homo sapiens, UniProt Q9UKW6-2 1-255)
T10 sequence: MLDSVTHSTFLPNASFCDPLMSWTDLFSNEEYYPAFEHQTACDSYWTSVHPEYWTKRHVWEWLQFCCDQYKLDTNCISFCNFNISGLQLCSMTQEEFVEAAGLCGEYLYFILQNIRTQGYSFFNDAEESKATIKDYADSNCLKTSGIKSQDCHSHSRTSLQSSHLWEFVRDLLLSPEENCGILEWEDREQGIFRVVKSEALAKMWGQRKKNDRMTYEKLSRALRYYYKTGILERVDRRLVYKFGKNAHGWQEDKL
Method in brief: as §1

ETV3 = biological target: T11, ETV3 (Homo sapiens, UniProt P41162-2 1-143)
T11 sequence: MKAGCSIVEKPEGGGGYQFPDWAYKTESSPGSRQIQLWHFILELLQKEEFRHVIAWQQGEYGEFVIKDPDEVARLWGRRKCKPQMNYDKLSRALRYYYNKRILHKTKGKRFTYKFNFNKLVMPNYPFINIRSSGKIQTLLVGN
Method in brief: as §1

ETV6 = ETV6 (Homo sapiens, UniProt P41212 1-452)
Chain of ETV6 (P41212 whole entry): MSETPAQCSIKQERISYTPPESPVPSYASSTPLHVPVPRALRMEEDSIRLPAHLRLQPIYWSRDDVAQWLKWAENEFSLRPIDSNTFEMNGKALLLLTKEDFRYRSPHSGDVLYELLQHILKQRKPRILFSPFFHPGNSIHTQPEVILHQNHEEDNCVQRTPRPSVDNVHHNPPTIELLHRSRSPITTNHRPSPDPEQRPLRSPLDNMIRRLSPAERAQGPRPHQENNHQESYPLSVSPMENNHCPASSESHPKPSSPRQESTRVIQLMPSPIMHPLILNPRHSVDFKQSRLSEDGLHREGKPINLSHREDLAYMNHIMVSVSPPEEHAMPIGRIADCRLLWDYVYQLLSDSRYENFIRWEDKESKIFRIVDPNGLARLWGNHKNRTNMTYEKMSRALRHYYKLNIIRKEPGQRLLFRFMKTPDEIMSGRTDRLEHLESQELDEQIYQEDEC
Method in brief: as §1

ELF3 = biological target: T12, ELF3 (Homo sapiens, UniProt P78545 1-371)
T12 sequence: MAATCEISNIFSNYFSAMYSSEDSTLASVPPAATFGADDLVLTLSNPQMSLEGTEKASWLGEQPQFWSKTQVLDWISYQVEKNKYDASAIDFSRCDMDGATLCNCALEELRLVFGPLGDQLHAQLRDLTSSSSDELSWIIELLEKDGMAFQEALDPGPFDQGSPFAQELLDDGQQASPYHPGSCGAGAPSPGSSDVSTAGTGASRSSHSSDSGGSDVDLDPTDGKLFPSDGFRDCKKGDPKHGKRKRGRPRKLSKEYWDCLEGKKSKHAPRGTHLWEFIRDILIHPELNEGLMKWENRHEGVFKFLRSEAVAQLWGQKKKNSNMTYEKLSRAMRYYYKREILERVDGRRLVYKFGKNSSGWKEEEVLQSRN
Method in brief: as §1

CRX = CRX (Homo sapiens, UniProt O43186 1-299)
Chain of CRX (O43186 whole entry): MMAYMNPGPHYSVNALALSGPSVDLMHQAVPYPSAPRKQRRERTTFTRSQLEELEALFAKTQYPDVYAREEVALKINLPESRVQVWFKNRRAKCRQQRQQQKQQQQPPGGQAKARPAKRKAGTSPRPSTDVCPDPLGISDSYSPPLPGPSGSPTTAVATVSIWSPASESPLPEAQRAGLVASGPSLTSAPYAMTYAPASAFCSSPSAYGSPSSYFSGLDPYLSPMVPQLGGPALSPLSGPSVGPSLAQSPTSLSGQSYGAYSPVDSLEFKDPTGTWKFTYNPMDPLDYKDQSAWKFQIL
Method in brief: as §1

Row | Sequence | binding signal (FEV) | binding signal (ETV5) | binding signal (SPIC) | binding signal (ELF4) | binding signal (ELK4) | binding signal (ETV2) | binding signal (ETV1) | binding signal (ERF) | binding signal (ETV3L) | binding signal (ETS2) | binding signal (SPDEF) | binding signal (ETV7) | binding signal (ELF5) | binding signal (ETV3) | binding signal (ETV6) | binding signal (ELF3) | binding signal (CRX)
1 | ACACTC | 1.12 fold enrichment (6-mer frequency, TF over GST control) | 1.04 fold enrichment (6-mer frequency, TF over GST control) | 1.01 fold enrichment (6-mer frequency, TF over GST control) | 1.14 fold enrichment (6-mer frequency, TF over GST control) | 1.19 fold enrichment (6-mer frequency, TF over GST control) | 1.11 fold enrichment (6-mer frequency, TF over GST control) | 1.07 fold enrichment (6-mer frequency, TF over GST control) | 1.06 fold enrichment (6-mer frequency, TF over GST control) | 1.08 fold enrichment (6-mer frequency, TF over GST control) | 1.14 fold enrichment (6-mer frequency, TF over GST control) | 1.02 fold enrichment (6-mer frequency, TF over GST control) | 1.07 fold enrichment (6-mer frequency, TF over GST control) | 1.05 fold enrichment (6-mer frequency, TF over GST control) | 1.16 fold enrichment (6-mer frequency, TF over GST control) | 1.11 fold enrichment (6-mer frequency, TF over GST control) | – | –
2 | GGGCTA | 1.04 fold enrichment (6-mer frequency, TF over GST control) | 1.06 fold enrichment (6-mer frequency, TF over GST control) | 1.23 fold enrichment (6-mer frequency, TF over GST control) | 1.17 fold enrichment (6-mer frequency, TF over GST control) | 1.29 fold enrichment (6-mer frequency, TF over GST control) | – | 1.11 fold enrichment (6-mer frequency, TF over GST control) | 1.02 fold enrichment (6-mer frequency, TF over GST control) | 1.18 fold enrichment (6-mer frequency, TF over GST control) | 1.2 fold enrichment (6-mer frequency, TF over GST control) | 1.09 fold enrichment (6-mer frequency, TF over GST control) | 1.06 fold enrichment (6-mer frequency, TF over GST control) | 1.09 fold enrichment (6-mer frequency, TF over GST control) | 1.12 fold enrichment (6-mer frequency, TF over GST control) | 1.13 fold enrichment (6-mer frequency, TF over GST control) | 1 fold enrichment (6-mer frequency, TF over GST control) | 1.15 fold enrichment (6-mer frequency, TF over GST control)
3 | CCAATG | 1.1 fold enrichment (6-mer frequency, TF over GST control) | 1.03 fold enrichment (6-mer frequency, TF over GST control) | 1.03 fold enrichment (6-mer frequency, TF over GST control) | 1.13 fold enrichment (6-mer frequency, TF over GST control) | 1.13 fold enrichment (6-mer frequency, TF over GST control) | – | 1.06 fold enrichment (6-mer frequency, TF over GST control) | 1.03 fold enrichment (6-mer frequency, TF over GST control) | 1.11 fold enrichment (6-mer frequency, TF over GST control) | 1.08 fold enrichment (6-mer frequency, TF over GST control) | 1.02 fold enrichment (6-mer frequency, TF over GST control) | 1.1 fold enrichment (6-mer frequency, TF over GST control) | 1.05 fold enrichment (6-mer frequency, TF over GST control) | 1.15 fold enrichment (6-mer frequency, TF over GST control) | 1.14 fold enrichment (6-mer frequency, TF over GST control) | 1.05 fold enrichment (6-mer frequency, TF over GST control) | –
